# Sampled rows, rich in hits. Any-hit rate of the full collection: about 0.49%.
# EPAC2 antagonist – qHTS for Antagonist of cAMP-regulated guanine nucleotide exchange factor 2 (EPAC2): primary screen; Rap guanine nucleotide exchange factor 4 (Homo sapiens), Q8WZA2; AID 720708, 2013; Potency, µM (series often up to 114 µM), actives largely listed as inhibitors; EPAC2 GEF exchange of Rap1B-BODIPY-GDP, fluorescence; hit rate 0.18% among 360,000; note: nearly all actives have a fitted effect of over 45% in size
# USP1 inh – Inhibitors of USP1/UAF1: Primary Screen | hit rate 0.23% among 390,000 | recombinant USP1/UAF1, Ub-Rhodamine cleavage fluorescence | Potency, µM (series often up to 57.1 µM), usual class: inhibitors; note: nearly all actives have a fitted effect of over 60% in size
#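 In this screen, compounds sit with the deubiquitinase complex (1nM) for 15 min at room temperature before Ub-Rho is added at 150nM final. Fluorescence rise is then followed for 6 reads every 60 seconds.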
# EPAC2 ag – qHTS for Agonist of cAMP-regulated guanine nucleotide exchange factor 4 (EPAC2): primary screen. hit rate 0.079% among 360,000. Potency, µM (highest dose often 154 µM), hits mostly activators. Rap guanine nucleotide exchange factor 4 (Homo sapiens), Q8WZA2. AID 720711, 2013. EPAC2 activation, biochemical qHTS; response scale: 100% = 6.5 mM cAMP response; note: nearly all actives have a fitted effect of over 50% in size
#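 Setup: EPAC2 100 nM, labeled Rap1B complex 250 nM, free GDP 50 uM. Compound titrations pinned in, brief spin, 5 min room temperature incubation. Kinetic fluorescence read over 30 min, normalized to 6.5 mM cAMP.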
# EPAC1 antagonist – qHTS for Antagonist of cAMP-regulated guanine nucleotide exchange factor 3 (EPAC1): primary screen. EPAC1 GEF assay, Rap1b-BODIPY-GDP exchange fluorescence. hit rate 0.14% among 360,000. Rap guanine nucleotide exchange factor 3 (Homo sapiens), O95398. Potency, µM (titrated, usually from 115 µM), actives largely listed as inhibitors; note: nearly all actives have a fitted effect of over 50% in size
# EPAC1 ag – qHTS for Agonist of cAMP-regulated guanine nucleotide exchange factor 3 (EPAC1): primary screen. Rap guanine nucleotide exchange factor 3 (Homo sapiens), O95398. EPAC1 agonist qHTS, biochemical assay; response scale: 100% = response to 6.5 mM cAMP. Potency, µM (doses to about 154 µM), actives largely listed as activators. hit rate 0.073% among 360,000. AID 720707, 2013; note: nearly all actives have a fitted effect of over 60% in size
#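 Nucleotide exchange assay: 100 nM EPAC1 with 250 nM Rap1B loaded with BODIPY-GDP and 50 uM GDP, room temperature. Fluorescence (480/540 nm) read every 5 min for 30 min; signal change normalized to 6.5 mM cAMP as full agonist.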
# A number is an active result; . = inactive; ? = inconclusive; / = no result shown. Calls come from the whole dose curve; as a rule, active = well fitted curve in the direction sought with a large enough effect; inconclusive = small, poorly fitted or top-dose-only effect, or another doubt; inactive = no such curve, though single readings can be large; an effect the other way counts as inactive or inconclusive.
SMILES,EPAC2 antagonist,USP1 inh,EPAC2 ag,EPAC1 antagonist,EPAC1 ag
CCCCn1c(NS(=O)(=O)c2ccccc2)c(S(=O)(=O)c2ccc(C)cc2)c2nc3ccccc3nc21,.,28µM,.,50µM,.
CCCCCCOC(=O)C(C#N)c1nc2ccccc2nc1N1CCCCC1 (configuration not stated),.,.,.,.,112µM
CCCCCn1c(NC(=O)c2ccco2)c(S(=O)(=O)c2ccc(C)cc2)c2nc3ccccc3nc21,.,?,.,?,.
CCc1ccccc1NC(=O)Cc1c(C(=O)O)[nH]c2ccc(Cl)cc12,/,.,/,/,/
CCN(CC)c1ccc2cc(C(C)=O)c(=O)oc2c1,.,?,?,.,?
CC(=O)c1cccc(Nc2nc(-c3ccccc3)nc3ccccc23)c1,.,.,.,.,.
COc1cc(CN2C(=O)C(C)ON=C2c2ccccc2F)cc(OC)c1 (configuration not stated),31.6µM,/,.,.,.
O=c1cc(-c2ccccc2)nc2c(-c3ccccc3)c(C(F)(F)F)[nH]n12,17.8µM,.,.,?,.
c1ccc(NN(Cc2ccccn2)c2ccccc2)cc1,14µM,.,.,.,.
O=C(Oc1ccc2c(c1)O/C(=C\c1ccncc1)C2=O)c1cccs1,.,.,.,.,.
CCSC(=O)N=Nc1ccc(O)cc1,.,32µM,.,.,.
NC1=C(Br)C(=O)c2ncccc2C1=O,?,4.47µM,.,?,.
CCOc1ccccc1-c1noc(CSc2nnc(-c3ccncc3)n2-c2ccc(F)cc2)n1,/,.,/,/,/
CCOC(=O)c1cccc(NC(=O)CC(c2cc(OC)c(OC)c(OC)c2)N2Cc3ccccc3C2=O)c1 (configuration not stated),/,.,/,/,/
O=C(Nc1c(C(=O)N2CCN(c3ccccc3)CC2)oc2ccccc12)c1ccc(Br)o1,/,.,/,/,/
COc1ccc(-n2cnc3scc(-c4ccc(OC)c(OC)c4)c3c2=O)cc1,?,.,.,.,.
CCOc1ccc(-n2c(SCC(=O)Nc3cc(C)ccc3C)nc3c([nH]c4ccccc43)c2=O)cc1,/,.,/,/,/
Cc1ccc(NC(=O)CN2C(=O)CCc3cc(S(=O)(=O)N4CCCCC4)ccc32)cc1N(C)C,/,.,/,/,/
O=S(=O)(O)c1cc(O)c(N=Nc2ccc(O)cc2O)c2ccccc12,44.7µM,?,.,79.4µM,.
CCc1ccc(Cn2c(CNS(=O)(=O)c3ccc(Cl)s3)nc3cccnc32)cc1,/,.,/,/,/
COc1ccc(-c2csc3ncn(-c4ccc(C)cc4)c(=O)c23)cc1OC,45µM,.,.,.,.
COc1cc(/C=C2/C(=N)N3C(SC)=NSC3=NC2=O)ccc1OC(=O)c1ccco1,.,.,.,.,.
O=c1[nH]c(Nc2ccccc2)cc2cc(Br)ccc12,.,1.12µM,.,?,.
CCOc1ccc(N=C2NC(=O)S/C2=C\c2ccc(N(C)C)cc2)cc1,.,28µM,?,.,.
Nc1ccc(-c2c3ccc(=O)cc-3oc3cc(O)ccc23)cc1C(=O)O,.,22µM,100µM,.,100µM
SMILES,EPAC2 antagonist,USP1 inh,EPAC2 ag,EPAC1 antagonist,EPAC1 ag
CN=c1scc(C)n1/N=C/c1ccc(O)c(O)c1O,.,.,.,50µM,.
Nc1ccc(N)c(C(=O)O)c1,.,20µM,.,?,.
C=CCn1cc(/C=C/c2cc[n+](C)cc2)c2ccccc21,.,32µM,100µM,.,?
CC1=Nc2ccccc2/C1=C\c1nc(-c2ccc(F)cc2)oc1O,.,28.2µM,?,.,89.1µM
Cc1ccc(N2C(=O)[C@@H]3[C@H](C2=O)C2c4ccccc4C=CN2[C@@H]3C(=O)c2ccco2)cc1 (some centres not stated),.,15.8µM,.,.,.
CC(C)(C)OC(=O)N1CCC(c2c(C(=O)Nc3ccc4c(c3)OCCO4)cnn2-c2ccccc2)CC1,/,.,/,/,/
COc1cc(OC)c(OC)cc1/C=C1\Oc2cc(OCC(=O)N3Cc4ccccc4C[C@H]3C(=O)O)ccc2C1=O,.,14µM,.,.,.
CCOC(=O)CC(=O)CSc1nc2ccc(C)cc2cc1C#N,.,28.2µM,100µM,.,?
